Hits are enriched below; roughly 4% of the tested compounds scored in any of these assays.
HEK293 cAMP cs – qHTS Assay for Agonists of the Thyroid Stimulating Hormone Receptor: Activators of Intracellular cAMP Concentrations in Parental HEK 293 | Potency, µM (titrated, usually from 57.1 µM), for inactives: top-dose activation, most hits filed as activators | parental HEK293 CNG cAMP sensor, membrane potential fluorescence | 73,000 compounds, 2.5% hits; note: % of control where 0% means no effect; nearly all actives have a fitted effect of over 55% in size
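Parental HEK 293 cells stably expressing a cAMP-gated CNG channel were loaded with membrane potential dye containing 100 uM RO 20-1724 for 60 min. Compound added for 30 min; depolarization read as fluorescence intensity at 590 nm.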
Caspase-7 inhib – qHTS Assay for Allosteric/Competitive Inhibitors of Caspase-7; P55210; recombinant caspase-7, Ac-DEVD-AFC fluorescence rate; Potency, µM (top dose mostly 57.5 µM), without a hit: top-dose activity change, negative = inhibition, usual class: inhibitors; 75,000 compounds, 0.02% hits; AID 889, 2007; active = well fitted inhibition curve with a large enough effect in the main read-out, with a control signal flat, not every such curve was filed as active; inconclusive = small, poorly fitted or top-dose-only effect, or a change in a side signal; note: % of control where 0% means no effect
Casp1 inh – qHTS Assay for Allosteric/Competitive Inhibitors of Caspase-1. AID 900, 2007. Potency, µM (highest dose often 57.5 µM), for the others: at the top dose activity change, negative = inhibition, actives largely listed as inhibitors. Caspase-1 enzyme, Ac-WEHD-AFC fluorogenic rate. P29466. 75,000 compounds, 0.03% hits;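 note: plate controls were vehicle for no effect and no substrate for full effect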
TSHR agonist – qHTS Assay for Agonists of the Thyroid Stimulating Hormone Receptor | 73,000 compounds, 0.48% hits | Potency, µM (series often up to 57.1 µM), inactives show at the top dose activation, actives largely listed as activators | HEK293-CNG-TSHR cells (CNG channel as cAMP sensor), membrane potential dye, cAMP | Thyrotropin receptor (Homo sapiens), P16473 | AID 926, 2007; active = well fitted activation curve with a large enough effect in the main read-out, with a control signal flat, not every such curve was filed as active; inconclusive = small, poorly fitted or top-dose-only effect, or a change in a side signal; inactive = no such curve, though single readings can be large or run the other way; % of control where 0% means no effect;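 note: the control signal comes from parental cells without the receptor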
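cAMP rise detected as CNG-channel membrane depolarization by fluorescent dye (emission 590 nm), 30 min after compound, following 60 min dye loading containing 100 uM RO 20-1724 at room temperature. Cells: TSHR/CNG HEK 293, with parental CNG HEK 293 as control.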
PK Bst – Pyruvate Kinase; Potency, µM; purified pyruvate kinase, luminescence ATP production; ribose 5-phosphate activator present at AC10; 51,000 compounds, 1.2% hits; in the data active = potency below about 11 µM; inconclusive = mostly about 12 µM to 25 µM;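 the screen sought inhibitors and activators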;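 note: scaled between full activation by ribose 5 phosphate and full inhibition by luteolin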
GBA activity – Glucocerebrosidase | Lysosomal acid glucosylceramidase (Homo sapiens), P04062 | purified enzyme, resorufin glucoside fluorescence (screen aimed at inhibitors), 20 min | Potency, µM | 48,000 compounds, 1.1% hits | AID 360, 2006; in the data active = potency below about 15 µM; inconclusive = mostly about 16 µM to 33 µM;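 note: the screen sought inhibitors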
Target sequence (P04062 whole entry, looked up): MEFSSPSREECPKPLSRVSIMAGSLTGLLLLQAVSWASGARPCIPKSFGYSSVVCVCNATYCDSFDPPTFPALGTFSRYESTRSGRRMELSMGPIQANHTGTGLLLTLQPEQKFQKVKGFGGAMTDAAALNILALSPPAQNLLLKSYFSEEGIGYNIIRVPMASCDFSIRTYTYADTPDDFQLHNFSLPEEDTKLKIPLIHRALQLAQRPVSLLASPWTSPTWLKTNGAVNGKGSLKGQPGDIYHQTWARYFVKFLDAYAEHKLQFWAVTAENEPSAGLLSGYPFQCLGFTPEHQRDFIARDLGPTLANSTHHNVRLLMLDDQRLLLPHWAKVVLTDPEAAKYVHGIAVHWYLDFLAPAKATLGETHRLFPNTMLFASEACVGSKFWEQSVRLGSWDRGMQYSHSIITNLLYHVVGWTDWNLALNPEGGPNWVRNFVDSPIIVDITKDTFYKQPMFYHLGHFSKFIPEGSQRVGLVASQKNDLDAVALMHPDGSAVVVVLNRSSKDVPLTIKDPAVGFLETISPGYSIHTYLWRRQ
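Compounds titrated against 0.2 nM normal enzyme, 30 uM resorufin beta-D-glucopyranoside substrate, citrate/phosphate buffer with taurocholate and tween-20, pH 5.9. Reaction ran 20 min at room temperature; fluorescence (Ex 548/Em 600) gave AC50.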
* marks the source's active call; other numbers are inactive results; [ ] = dose if it differs, or a comment. Unless noted, calls come from the whole dose curve; as a rule, active = well fitted curve in the direction sought with a large enough effect; inconclusive = small, poorly fitted or top-dose-only effect, or another doubt; inactive = no such curve, though single readings can be large; an effect the other way counts as inactive or inconclusive. Potency is the fitted concentration of half-maximal effect.

What do the screens show for `O=C1CCC(C(=O)Nc2cccc3ccccc23)N1` (stereo unspecified)?
HEK293 cAMP cs: 0%; Caspase-7 inhib: 2%; Casp1 inh: 2%; TSHR agonist: -6%; PK Bst: >57; GBA activity: >77

What do the screens show for `O=c1oc2ccccc2n1CSc1nc2ccccc2s1`?
HEK293 cAMP cs: 25µM*; Caspase-7 inhib: -3%; Casp1 inh: -3%; TSHR agonist: inconclusive; PK Bst: >57; GBA activity: >77

What do the screens show for `Cn1c(/C(C#N)=C(\O)COc2ccc3ccccc3c2)nc2ccccc21`?
HEK293 cAMP cs: 16µM*; Caspase-7 inhib: -3%; Casp1 inh: 2%; TSHR agonist: inconclusive; PK Bst: >57; GBA activity: >77

What do the screens show for `COc1ccc2c(c1)C1(Nc3ccccc3-c3nc4ccccc4n31)C(=O)N2` (stereo unspecified)?
HEK293 cAMP cs: inconclusive; Caspase-7 inhib: -5%; Casp1 inh: -2%; TSHR agonist: inconclusive; PK Bst: >57; GBA activity: >77

How did Cc1cccc(CNc2nc(-c3ccc4c(c3)OCO4)nc3ccccc23)c1 do in these assays?
HEK293 cAMP cs: inconclusive; Caspase-7 inhib: -5%; Casp1 inh: -2%; TSHR agonist: inconclusive

Results for O=C1c2ccccc2C(Nc2ccc(Cl)cn2)N1c1ccccn1 (stereo unspecified) ?
HEK293 cAMP cs: 16µM*; Caspase-7 inhib: -1%; Casp1 inh: -4%; TSHR agonist: inconclusive

Results for CC1CCC2C(=O)OC(CN3C(=O)c4ccccc4C3=O)CN2C1c1ccc(Br)cc1 (stereo unspecified) ?
HEK293 cAMP cs: 22%[11.4 µM]; Caspase-7 inhib: -1%[11.5 µM]; Casp1 inh: 0%[11.5 µM]; TSHR agonist: 10%[11.4 µM]

What do the screens show for `CCOC(=O)c1c(-c2ccc(C)o2)csc1NC(=O)CSc1nnnn1-c1ccccc1`?
HEK293 cAMP cs: inconclusive; Caspase-7 inhib: -5%; Casp1 inh: -1%; TSHR agonist: inconclusive; PK Bst: >57; GBA activity: >77

How did Fc1cc2nc(-c3ccncc3)[nH]c2cc1F do in these assays?
HEK293 cAMP cs: 1%; Caspase-7 inhib: 0%; Casp1 inh: -2%; TSHR agonist: 0%; PK Bst: inactive; GBA activity: 14*

How did O=C(NCCO)c1ccc(-n2c(=O)c(=O)[nH]c3ccccc32)cc1 do in these assays?
HEK293 cAMP cs: -8%; Caspase-7 inhib: -1%; Casp1 inh: -2%; TSHR agonist: -1%

How did CO[C@H]1COC(=O)[C@H](C)NC(=O)C/C=C\[C@@H](C)[C@@H](NS(=O)(=O)c2ccc(C)cc2)COC(=O)C/C=C\[C@@H]1C do in these assays?
HEK293 cAMP cs: -1%[11.4 µM]; Caspase-7 inhib: -1%[11.5 µM]; Casp1 inh: -2%[11.5 µM]; TSHR agonist: -4%[11.4 µM]

Results for O=C(Oc1ccccc1)N1CCC2(CC1)CCN(c1ccccn1)CC2 ?
HEK293 cAMP cs: 13µM*; Caspase-7 inhib: -4%; Casp1 inh: -4%; TSHR agonist: inconclusive

Results for Cc1nc(N2CCC(C)CC2)c2oc3ccccc3c2n1 ?
HEK293 cAMP cs: 25µM*; Caspase-7 inhib: -2%; Casp1 inh: -2%; TSHR agonist: inconclusive; GBA activity: >77

What do the screens show for `O=C(O)C[C@H](Cc1ccccc1Cl)C(=O)O`?
HEK293 cAMP cs: 3%[11.4 µM]; Caspase-7 inhib: 1%[11.5 µM]; Casp1 inh: -1%[11.5 µM]; TSHR agonist: 2%[11.4 µM]

What do the screens show for `CCOc1ccc(-c2nnc(NC(=O)c3ccc(OCC(C)C)c(OC)c3)o2)cc1`?
HEK293 cAMP cs: 25µM*; Caspase-7 inhib: 2%; Casp1 inh: -4%; TSHR agonist: inconclusive; PK Bst: >11; GBA activity: >77

How did O=C(Nc1c2c(nn1-c1ccc(F)cc1)CS(=O)(=O)C2)C12CC3CC(CC(C3)C1)C2 do in these assays?
HEK293 cAMP cs: 16µM*; Caspase-7 inhib: 2%; Casp1 inh: -9%; TSHR agonist: inconclusive; PK Bst: >57; GBA activity: >77

What do the screens show for `CC1CCc2nc(NC(=O)Cc3cccs3)sc2C1` (stereo unspecified)?
HEK293 cAMP cs: 0%; Caspase-7 inhib: -5%; Casp1 inh: 0%; TSHR agonist: -17%; GBA activity: >77

What do the screens show for `CCOC(=O)CSc1nnc2n(Cc3ccccc3)c(=O)c3c4c(sc3n12)CCC4`?
PK Bst: 5.1*

Results for O=C(O)C1CC(=O)N(CCC23CC4CC(CC(C4)C2)C3)C(=Nc2ccccc2)S1 (stereo unspecified) ?
HEK293 cAMP cs: 3%; Caspase-7 inhib: inconclusive; Casp1 inh: -14%; TSHR agonist: 5%

What do the screens show for `O=C(SCc1cccc2ccccc12)c1ccc(Cl)cc1`?
HEK293 cAMP cs: 7%[11.4 µM]; Caspase-7 inhib: -2%[11.5 µM]; Casp1 inh: -5%[11.5 µM]; TSHR agonist: 3%[11.4 µM]

How did COc1ccc2c(c1)[n+]([O-])c(/C(C)=N/NC(N)=S)c(C)[n+]2[O-] do in these assays?
HEK293 cAMP cs: -3%[11.4 µM]; Caspase-7 inhib: -3%[11.5 µM]; Casp1 inh: 0%[11.5 µM]; TSHR agonist: 2%[11.4 µM]

What do the screens show for `CSc1nc(NCc2ccco2)c2c3c(sc2n1)CN(C)CC3`?
HEK293 cAMP cs: 25µM*; Caspase-7 inhib: -1%; Casp1 inh: -1%; TSHR agonist: inconclusive; PK Bst: >57; GBA activity: >77

Results for COc1cc(CN2CCCCC2)cc2cc(C(=O)O)c(=O)oc12 ?
HEK293 cAMP cs: 15%[11.4 µM]; Caspase-7 inhib: 0%[11.5 µM]; Casp1 inh: 4%[11.5 µM]; TSHR agonist: 1%[11.4 µM]

How did CC(C)(C)n1cnc2cc(NS(=O)(=O)c3ccc(Br)cc3)ccc21 do in these assays?
PK Bst: 2.5*

What do the screens show for `Cc1sc(NC(=O)c2ccccc2)c(C(=O)N2CCN(C)CC2)c1C`?
HEK293 cAMP cs: 10%; Caspase-7 inhib: 5%; Casp1 inh: 0%; TSHR agonist: -2%; PK Bst: >57; GBA activity: 12*

Results for CS(=O)(=O)Nc1cccc(-c2nc(NCc3cccnc3)c3ccccc3n2)c1 ?
HEK293 cAMP cs: -1%; Caspase-7 inhib: 0%; Casp1 inh: -1%

How did c1ccc(CN2CCN(c3nc(-c4ccccc4)nc(-n4ccnc4)n3)CC2)cc1 do in these assays?
HEK293 cAMP cs: inconclusive; Caspase-7 inhib: -2%; Casp1 inh: -1%; TSHR agonist: inconclusive; PK Bst: 4.4*

How did CCC12CCCN3CCC4(C(=C(C(=O)OC)C1)Nc1ccccc14)C32 (stereo unspecified) do in these assays?
HEK293 cAMP cs: 25µM*; Caspase-7 inhib: -5%; Casp1 inh: -7%; TSHR agonist: inconclusive; PK Bst: >57; GBA activity: >77

How did C=C(C#N)C(=O)OCC do in these assays?
HEK293 cAMP cs: inconclusive; Caspase-7 inhib: 1%; Casp1 inh: 2%; TSHR agonist: inconclusive

How did O=C(c1ccco1)N1CCN(CC(=O)N2CCCc3c2c(=O)oc2ccc(O)cc32)CC1 do in these assays?
HEK293 cAMP cs: 4%; Caspase-7 inhib: 0%; Casp1 inh: -1%; TSHR agonist: 1%; PK Bst: >57; GBA activity: >77

High-throughput results (PubChem BioAssay)
